Test results taken from PubChem BioAssay AID687016 (The Scripps Research Institute Molecular Screening Center, 2013).
The campaign covered roughly 370,000 compounds. About 2,800 (0.76%) were called active. The entries come from a sample that favours actives as a whole. Values without a mark were called inactive. No stated cut-off is given here; in the data, active means inhibition above about 21%; inactive means the rest.

target: E3 ubiquitin-protein ligase UHRF1 (Homo sapiens) (UniProt Q96T88); test: UHRF1 methylated DNA binding inhibitors, primary screen, counter-screen for MBD2 inhibitor project, biochemical, TR-FRET, human UHRF1, single concentration (AID 687016); settings: UHRF1 binding to methylated oligo, at 4.4 µM, active compounds read high;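 further: UHRF1 SRA domain binding a hemimethylated CpG hairpin DNA probe; 0% = median of test compound wells and 100% = reference inhibitor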
Sequence (Q96T88 whole entry, looked up, the tested form may be a part): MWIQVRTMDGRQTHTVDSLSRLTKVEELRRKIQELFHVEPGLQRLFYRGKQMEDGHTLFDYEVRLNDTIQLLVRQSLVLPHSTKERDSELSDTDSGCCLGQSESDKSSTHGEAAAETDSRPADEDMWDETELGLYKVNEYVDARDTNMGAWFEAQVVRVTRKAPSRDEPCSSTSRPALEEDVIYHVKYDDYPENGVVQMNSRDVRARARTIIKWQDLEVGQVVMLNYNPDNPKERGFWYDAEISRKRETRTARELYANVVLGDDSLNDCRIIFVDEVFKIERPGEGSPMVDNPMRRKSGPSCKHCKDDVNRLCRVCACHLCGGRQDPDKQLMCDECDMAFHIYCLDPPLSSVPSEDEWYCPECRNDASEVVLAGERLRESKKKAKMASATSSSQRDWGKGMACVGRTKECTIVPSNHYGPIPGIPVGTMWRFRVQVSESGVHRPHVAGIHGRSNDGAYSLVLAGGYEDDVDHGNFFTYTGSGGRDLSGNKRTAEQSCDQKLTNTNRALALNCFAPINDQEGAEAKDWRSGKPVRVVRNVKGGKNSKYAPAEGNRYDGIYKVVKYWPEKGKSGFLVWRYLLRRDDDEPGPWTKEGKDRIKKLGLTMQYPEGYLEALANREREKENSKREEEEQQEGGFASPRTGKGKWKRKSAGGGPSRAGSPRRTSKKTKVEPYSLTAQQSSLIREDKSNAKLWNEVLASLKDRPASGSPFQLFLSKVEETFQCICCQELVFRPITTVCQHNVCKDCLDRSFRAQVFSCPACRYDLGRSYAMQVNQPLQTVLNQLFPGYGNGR

Question: How did the inhibition turn out when `COc1cccc(CNC(=O)CNS(=O)(=O)c2ccc3nc(C)sc3c2)c1OC` was run?
Answer: -1.45%

Question: For `COc1ccc(C(C)C)cc1-c1ccc2nncn2c1`, which inhibition is on record?
Answer: 42.2% (active)

Question: Which inhibition does the source give for `COc1ccccc1C1=CC(=O)C[C@H](c2ccc(F)cc2)C1` here?
Answer: 1.8%

Question: `Cc1ccc(C(=O)C2CCN(CC(=O)NCCC(C)C)CC2)cc1` was tested. Which inhibition did it give?
Answer: 9.98%

Question: Which inhibition does the source give for `CC(C)N1CCCCC(NC(=O)c2ccc3ccccc3c2)C1=O` (stereo not drawn) here?
Answer: -2.66%

Question: `COCCNC(=O)Nc1ccc2nc(-c3ccco3)c(-c3ccco3)nc2c1` was tested. Which inhibition did it give?
Answer: 91.1% (active)

Question: For `C=CC1=C(C(=O)O)N2C(=O)[C@@H](NC(=O)/C(=N/OCC(=O)O)c3csc(N)n3)[C@H]2SC1`, which inhibition is on record?
Answer: 93.7% (active)

Question: Which inhibition does the source give for `S=C(NC1CCCCC1)NN1CCOCC1` here?
Answer: 32.8% (active)

Question: `Fc1cccc(Cc2c(-c3cccc(Cl)c3)nc3ccc(Br)cn23)c1` was tested. Which inhibition did it give?
Answer: 1.63%

Question: Which inhibition does the source give for `CCOc1cc(N2CCOCC2)c(OCC)cc1NC(=O)c1cc(C)nc2ccccc12` here?
Answer: 23.5% (active)

Question: With `CCOC(=O)C1=C(C)NC2=C(C(=O)CC(C)(C)C2)C1c1ccc2c(c1)OCO2` (stereo not drawn) as the molecule, how does the inhibition read?
Answer: 3.68%

Question: For `CCOC(=O)/C(=N\Nc1cc(Cl)ccc1Cl)N1CCN(C)CC1`, which inhibition is on record?
Answer: -0.04%

Question: Which inhibition does the source give for `O=C(NCc1ccc(Cl)cc1)C1CCCN(c2nc3ccccc3o2)C1` (stereo not drawn) here?
Answer: 2.81%

Question: How did the inhibition turn out when `CCOc1ccc(-n2c(SCC(=O)Nc3cc(C)c(NC(=O)c4ccccc4)cc3OC)nnc2-c2cccc(Cl)c2)cc1` was run?
Answer: -1.29%

Question: `Cc1ccc(-n2c(SCC(=O)Nc3cccc4ccccc34)nnc2-c2ccco2)cc1` was tested. Which inhibition did it give?
Answer: -0.24%

Question: How did the inhibition turn out when `COc1ccc(N2CCN(C(=O)CNC(=O)c3ccc(C(C)(C)C)cc3)CC2)cc1` was run?
Answer: -2.46%

Question: `COC(=O)Cc1c(O)ccn(Cc2cccc(C(F)(F)F)c2)c1=O` was tested. Which inhibition did it give?
Answer: -0.17%

Question: `O=C(Nc1cc(F)cc(F)c1)OC1CCC12CCC(c1ccccc1)CC2` (stereo not drawn) was tested. Which inhibition did it give?
Answer: -0.77%

Question: `CCC(C)C(CO)NC(=O)/C=C/[C@H]1O[C@@H](n2cnc3c(NC(=O)c4ccccc4)ncnc32)[C@H](O)[C@@H]1O` (stereo partly drawn) was tested. Which inhibition did it give?
Answer: 19.7%

Question: With `COc1cccc(CN(C)C(=O)CC[C@H]2O[C@@H](n3cnc4c(NC(=O)c5ccccc5)ncnc43)[C@H](O)[C@@H]2O)c1` as the molecule, how does the inhibition read?
Answer: 0.17%

Question: `CC(C)(C)N(CC#CCC(O)(c1ccccc1)C1CCCC1)CCO` (stereo not drawn) was tested. Which inhibition did it give?
Answer: 24.7% (active)

Question: For `COc1ccc(CCNc2nc(C)cc(C)n2)cc1OC`, which inhibition is on record?
Answer: -1.42%

Question: With `CCCC1(C(=O)OC)NC(c2ccco2)C2C(=O)N(C)C(=O)C21` (stereo not drawn) as the molecule, how does the inhibition read?
Answer: 26.9% (active)

Question: Which inhibition does the source give for `COC(=O)[C@]12C[C@H](CC(=O)NCC34CC5CC(CC(C5)C3)C4)C(=O)N(Cc3ccc(Cl)cc3Cl)C1=C[C@H](COCc1ccccc1)O[C@@H]2C` here?
Answer: -0.14%

Question: How did the inhibition turn out when `CCOC(=O)[C@]12CCCC=C1N(Cc1ccc(OC)cc1)C(=O)[C@@H]2CC(=O)NCc1cccs1` was run?
Answer: 0.05%

Question: `COC(=O)[C@]12C[C@H](CC(=O)N3CCOCC3)C(=O)N(Cc3ccc(Cl)cc3Cl)C1=C[C@H](C(C)C)O[C@@H]2C1CC1` was tested. Which inhibition did it give?
Answer: -0.21%

Question: For `Cc1cc(C(=O)NNC(=O)c2cccc(S(=O)(=O)N3CCOCC3)c2)c2ccccc2n1`, which inhibition is on record?
Answer: -0.61%

Question: For `Clc1ccc(-n2c(SC/C=C/c3ccccc3)nnc2-c2ccco2)cc1`, which inhibition is on record?
Answer: 0.89%

Question: Which inhibition does the source give for `COC(=O)[C@]12C[C@H](CC(=O)N3CCOCC3)C(=O)N(Cc3ccc(Cl)cc3Cl)C1=C[C@H](COCc1ccccc1)O[C@@H]2C` here?
Answer: 0.29%

Question: How did the inhibition turn out when `O=C(CN1CCN(c2ccc(O)cc2)CC1)Nc1ccc(-c2ccccc2)cc1` was run?
Answer: -0.69%

Question: How did the inhibition turn out when `O=C(CN1CCC(NC(=O)NCc2ccccc2)CC1)Nc1ccc2c(c1)OCCO2` was run?
Answer: 1.96%

Question: For `Cc1ccccc1CN1CCCCC(NC(=O)Nc2ccccc2F)C1=O` (stereo not drawn), which inhibition is on record?
Answer: -1.71%

Question: `O=C(OC12CCCN(C1)/C(=C/c1cccnc1)C2)C1CCCC1` (stereo not drawn) was tested. Which inhibition did it give?
Answer: -1.46%

Question: With `Cc1cccc(NC(=O)C2CCCN2S(=O)(=O)c2ccc(F)cc2)c1C` (stereo not drawn) as the molecule, how does the inhibition read?
Answer: 42.7% (active)

Question: Which inhibition does the source give for `O=C(Nc1ccccc1)C1CCN(C(=O)c2ccc(Br)cc2)CC1` here?
Answer: -0.01%

Question: `CCOC(=O)[C@]12CCCC=C1N(Cc1ccc(OC)cc1)C(=O)[C@@H]2CC(=O)N1CCOCC1` was tested. Which inhibition did it give?
Answer: -0.91%

Question: `COc1ccc(Cl)cc1NC(=O)COC(=O)c1ccc(Br)o1` was tested. Which inhibition did it give?
Answer: 0.18%

Question: Which inhibition does the source give for `CCCCN1C(=O)C(CC(=O)NCc2cccs2)CC(C(=O)N2CCOCC2)=C1C` (stereo not drawn) here?
Answer: 22.9% (active)

Question: Which inhibition does the source give for `COc1ccc(OC)c(S(=O)(=O)Nc2cccc(-c3ccc4nncn4n3)c2)c1` here?
Answer: -0.61%

Question: How did the inhibition turn out when `CC[C@@H](CCC(=O)N(c1ccccc1)c1ccccc1)C1CC1` was run?
Answer: 1.36%

Question: `O=C(N1CCOCC1)N1CC[C@H]2[C@H](CCCN2Cc2ccc(F)cc2)C1` was tested. Which inhibition did it give?
Answer: -1.64%

Question: `O=C(Cn1ncc2c3ccccc3n(Cc3ccccc3)c2c1=O)NCc1ccccn1` was tested. Which inhibition did it give?
Answer: 0.71%

Question: For `O=C(c1ccncc1)N1CC[C@H]2[C@H](CCCN2Cc2ccc(F)cc2)C1`, which inhibition is on record?
Answer: -0.99%
